# Values without a mark were called inactive. Records with an inconclusive call do not appear. A call without a number means that no potency is given here. Calls of active or inactive are those of the source. Unless noted, the call rests on the fitted dose curve.
# Tests used:
# [1] = biological target: Androgen receptor (Homo sapiens) (UniProt P10275); test: qHTS assay for small molecule agonists of androgen receptor signaling (AID 588515; active means well fitted curve in the direction sought with a large enough effect in the signal ratio, with a control signal flat; the % refers to the signal ratio); conditions: AR-UAS-bla HEK293, beta-lactamase ratio, agonist 16 h; activation: stronger effect = higher value
# Androgen receptor (Homo sapiens), sequence (P10275 whole entry, looked up): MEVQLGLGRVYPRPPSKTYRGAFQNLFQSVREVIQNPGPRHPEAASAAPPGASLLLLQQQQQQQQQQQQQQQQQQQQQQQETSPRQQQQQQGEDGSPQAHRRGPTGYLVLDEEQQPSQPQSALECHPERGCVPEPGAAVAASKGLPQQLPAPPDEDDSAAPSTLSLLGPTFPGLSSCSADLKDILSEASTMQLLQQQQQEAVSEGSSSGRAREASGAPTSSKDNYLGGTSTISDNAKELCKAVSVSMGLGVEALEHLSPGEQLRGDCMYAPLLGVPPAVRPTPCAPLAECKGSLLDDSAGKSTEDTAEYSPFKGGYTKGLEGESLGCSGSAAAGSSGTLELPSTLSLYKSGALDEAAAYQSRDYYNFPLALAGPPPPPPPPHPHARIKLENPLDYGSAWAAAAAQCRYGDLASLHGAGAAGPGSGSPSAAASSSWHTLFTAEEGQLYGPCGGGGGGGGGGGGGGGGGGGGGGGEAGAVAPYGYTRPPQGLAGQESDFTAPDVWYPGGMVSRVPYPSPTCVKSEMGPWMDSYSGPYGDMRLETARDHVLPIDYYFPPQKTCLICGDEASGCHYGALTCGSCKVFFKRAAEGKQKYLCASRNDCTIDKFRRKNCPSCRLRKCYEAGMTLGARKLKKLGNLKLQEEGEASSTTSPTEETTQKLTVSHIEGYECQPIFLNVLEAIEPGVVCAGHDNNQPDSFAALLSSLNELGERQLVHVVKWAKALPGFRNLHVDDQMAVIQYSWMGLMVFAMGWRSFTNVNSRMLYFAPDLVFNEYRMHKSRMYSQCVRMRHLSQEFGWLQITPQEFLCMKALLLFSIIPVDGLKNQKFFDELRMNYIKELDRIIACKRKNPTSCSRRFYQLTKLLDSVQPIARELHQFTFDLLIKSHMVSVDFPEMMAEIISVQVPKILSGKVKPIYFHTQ
# Outline: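 Stimulation of an AR-responsive β-lactamase reporter in GripTite HEK293 cells was measured after 16 h compound exposure at 37 °C, via CCF4 fluorescence after 2 h RT. EC50 from Hill fits, normalized to R1881 at 30 nM.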
# [2] = biological target: Androgen receptor (Homo sapiens) (UniProt P10275); test: qHTS assay for small molecule antagonists of androgen receptor signaling (AID 588516; active means well fitted curve in the direction sought with a large enough effect in the signal ratio, with a control signal flat, not every such curve was filed as active; the % refers to the signal ratio)
# Outline: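 AR-UAS-bla GripTite HEK 293 cells (2000/well) treated with compound titrations plus 10 nM R1881 for 16 h at 37C. Beta-lactamase read by CCF4 FRET (460/530 nm); IC50 from Hill fits, normalized to R1881 and DMSO control wells.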
# [3] = biological target: Bile acid receptor (Homo sapiens) (UniProt Q96RI1); test: qHTS assay for small molecule antagonists of farnesoid X receptor signaling (AID 588526)
# Bile acid receptor (Homo sapiens), sequence (Q96RI1 whole entry, looked up): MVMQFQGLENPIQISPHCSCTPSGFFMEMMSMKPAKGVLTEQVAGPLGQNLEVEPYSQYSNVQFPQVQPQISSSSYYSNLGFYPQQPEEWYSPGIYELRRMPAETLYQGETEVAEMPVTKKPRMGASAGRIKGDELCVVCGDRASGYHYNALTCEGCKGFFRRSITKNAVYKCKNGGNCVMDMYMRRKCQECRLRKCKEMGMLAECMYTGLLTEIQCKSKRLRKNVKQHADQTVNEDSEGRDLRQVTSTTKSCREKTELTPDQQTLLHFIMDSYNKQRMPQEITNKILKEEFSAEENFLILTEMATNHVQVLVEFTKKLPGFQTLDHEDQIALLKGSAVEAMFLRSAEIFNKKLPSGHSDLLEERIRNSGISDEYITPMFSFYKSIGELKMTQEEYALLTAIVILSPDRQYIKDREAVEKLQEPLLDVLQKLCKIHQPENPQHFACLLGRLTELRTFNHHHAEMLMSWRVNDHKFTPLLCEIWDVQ
# Outline: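 Antagonist mode: titrated compounds tested against chenodeoxycholic acid stimulation (normalized to 50 uM CDCA and DMSO) in GeneBLAzer HEK293T cells for 16 h. Beta-lactamase read by CCF4 fluorescence; IC50 from Hill fits.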
# [4] = biological target: Glucocorticoid receptor (Homo sapiens) (UniProt P04150); test: qHTS assay for small molecule antagonists of glucocorticoid receptor signaling (AID 588533; active means well fitted inhibition curve with a large enough effect in the signal ratio, with a control signal flat, not every such curve was filed as active; the % refers to the signal ratio)
# Glucocorticoid receptor (Homo sapiens), sequence (P04150 whole entry, looked up): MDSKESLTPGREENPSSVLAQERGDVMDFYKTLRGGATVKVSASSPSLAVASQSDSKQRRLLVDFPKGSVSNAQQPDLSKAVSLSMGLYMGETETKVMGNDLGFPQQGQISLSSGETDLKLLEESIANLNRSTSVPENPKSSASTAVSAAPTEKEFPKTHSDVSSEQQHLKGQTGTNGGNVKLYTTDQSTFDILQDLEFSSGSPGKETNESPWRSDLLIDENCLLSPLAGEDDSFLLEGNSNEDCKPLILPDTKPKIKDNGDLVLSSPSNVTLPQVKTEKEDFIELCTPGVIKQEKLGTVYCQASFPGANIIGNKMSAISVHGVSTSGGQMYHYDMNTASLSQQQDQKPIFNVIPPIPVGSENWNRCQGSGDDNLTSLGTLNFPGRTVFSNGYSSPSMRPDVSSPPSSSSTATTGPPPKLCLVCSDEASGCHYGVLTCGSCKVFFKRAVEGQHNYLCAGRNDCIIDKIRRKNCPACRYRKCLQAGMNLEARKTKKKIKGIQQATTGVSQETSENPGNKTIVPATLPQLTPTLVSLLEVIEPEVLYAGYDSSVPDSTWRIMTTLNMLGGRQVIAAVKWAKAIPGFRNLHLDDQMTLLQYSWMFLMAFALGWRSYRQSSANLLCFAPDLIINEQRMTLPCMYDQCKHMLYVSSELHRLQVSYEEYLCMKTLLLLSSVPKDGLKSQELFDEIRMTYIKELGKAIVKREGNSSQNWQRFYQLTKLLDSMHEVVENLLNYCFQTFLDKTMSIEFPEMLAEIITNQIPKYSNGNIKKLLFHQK
# Outline: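 Antagonist-mode qHTS: compound titrations added to GRE-bla HeLa cells, then dexamethasone 2 nM final; 18 h, 37 C. CCF4 FRET fluorescence normalized to dexamethasone and DMSO; IC50 from Hill fit.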
# [5] = biological target: Peroxisome proliferator-activated receptor gamma (Homo sapiens) (UniProt P37231); test: qHTS assay for small molecule antagonists of peroxisome proliferator-activated receptor gamma signaling (AID 588537; active means well fitted inhibition curve with a large enough effect in the signal ratio, with a control signal flat, not every such curve was filed as active; the % refers to the signal ratio;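 further: reporter cells co-stimulated with 50 nM rosiglitazone agonist during compound treatment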)
# Peroxisome proliferator-activated receptor gamma (Homo sapiens), sequence (P37231 whole entry, looked up): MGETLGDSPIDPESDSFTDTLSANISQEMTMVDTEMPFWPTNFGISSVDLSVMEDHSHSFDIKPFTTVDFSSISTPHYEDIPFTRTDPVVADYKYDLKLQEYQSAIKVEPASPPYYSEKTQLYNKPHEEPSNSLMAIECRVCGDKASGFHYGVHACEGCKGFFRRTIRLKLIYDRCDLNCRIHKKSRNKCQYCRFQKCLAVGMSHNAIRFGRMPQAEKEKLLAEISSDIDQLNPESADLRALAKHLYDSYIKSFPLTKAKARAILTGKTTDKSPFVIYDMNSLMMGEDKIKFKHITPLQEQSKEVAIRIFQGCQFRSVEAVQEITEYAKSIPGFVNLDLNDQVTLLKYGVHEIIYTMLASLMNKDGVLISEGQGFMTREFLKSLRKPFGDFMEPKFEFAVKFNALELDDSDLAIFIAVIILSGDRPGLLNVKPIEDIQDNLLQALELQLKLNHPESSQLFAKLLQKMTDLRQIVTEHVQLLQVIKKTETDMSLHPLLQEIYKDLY
# Outline: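 Fluorescence at 460 and 530 nm (405 nm excitation) reported beta-lactamase cleavage of CCF4 after 2 h room-temperature loading. HEK293 reporter cells in 1% charcoal/dextran-treated FBS had received compound and rosiglitazone for 16 h.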
# [6] = biological target: Vitamin D3 receptor (Homo sapiens) (UniProt P11473); test: qHTS assay for small molecule antagonists of vitamin D receptor signaling (AID 588541);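 further: receptor activated by calcitriol during compound treatment; series mostly up to about 77 µM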
# Vitamin D3 receptor (Homo sapiens), sequence (P11473 whole entry, looked up): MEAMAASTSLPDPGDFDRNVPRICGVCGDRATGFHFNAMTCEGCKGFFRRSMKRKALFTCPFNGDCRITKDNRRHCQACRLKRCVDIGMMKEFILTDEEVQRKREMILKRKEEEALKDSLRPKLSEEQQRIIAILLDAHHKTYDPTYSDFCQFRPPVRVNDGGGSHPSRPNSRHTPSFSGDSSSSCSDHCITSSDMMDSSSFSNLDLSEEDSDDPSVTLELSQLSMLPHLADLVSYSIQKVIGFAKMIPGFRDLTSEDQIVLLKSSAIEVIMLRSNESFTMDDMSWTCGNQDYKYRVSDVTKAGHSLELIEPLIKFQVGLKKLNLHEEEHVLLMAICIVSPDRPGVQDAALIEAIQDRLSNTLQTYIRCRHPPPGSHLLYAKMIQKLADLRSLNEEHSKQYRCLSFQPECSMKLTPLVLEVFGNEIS
# Outline: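 VDR-UAS-bla HEK293T cells in 2% charcoal-stripped FBS were stimulated with 1-alpha,25-dihydroxyvitamin D3 (3 nM final) plus compound for 16 h at 37 C. The beta-lactamase CCF4 readout was normalized to 50 nM agonist and DMSO, and Hill fits gave IC50.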
# [7] = qHTS assay for small molecule activators of the p53 signaling pathway (AID 651743; active means well fitted activation curve with a large enough effect in the signal ratio, not every such curve was filed as active; the % refers to the signal ratio; further: series mostly up to about 92 µM); conditions: HCT-116 p53RE-bla, beta-lactamase FRET ratio, 16 h; activation: stronger effect = higher value
# Outline: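 Following 16 hours of compound exposure at 37 C, HCT-116 cells bearing the p53RE-bla reporter were loaded with LiveBLAzer B/G FRET substrate for 2 hours at room temperature and fluorescence intensity was recorded.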
# [8] = qHTS assay for small molecule agonists of the antioxidant response element (ARE) signaling pathway (AID 651741; active means well fitted activation curve with a large enough effect in the signal ratio; the % refers to the signal ratio)
# Outline: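 Stably integrated ARE-beta-lactamase reporter HepG2 cells; 16 h compound incubation, 37 C; LiveBLAzer FRET substrate 2 h at room temperature; fluorescence intensity.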
# [9] = biological target: Glucocorticoid receptor (Homo sapiens) (UniProt P04150); test: qHTS assay for small molecule agonists of glucocorticoid receptor signaling (AID 588532; active means well fitted curve in the direction sought with a large enough effect in the signal ratio, with a control signal flat; the % refers to the signal ratio); conditions: HeLa MMTV-bla, beta-lactamase ratio, agonist, 18 h; stronger effect = higher value; percent of dexamethasone control, DMSO zero
# Outline: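 MMTV-bla HeLa beta-lactamase reporter cells in 1% charcoal/dextran FBS medium, compounds up to 92 uM for 18 h at 37 C, CCF4 readout; normalized to 0.1 uM dexamethasone (100%), EC50 and efficacy from Hill fits.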
# [10] = biological target: Peroxisome proliferator-activated receptor delta (Homo sapiens) (UniProt Q03181); test: qHTS assay for small molecule antagonists of peroxisome proliferator-activated receptor delta signaling (AID 588535; active means well fitted inhibition curve with a large enough effect in the signal ratio, with a control signal flat, not every such curve was filed as active; the % refers to the signal ratio)
# Peroxisome proliferator-activated receptor delta (Homo sapiens), sequence (Q03181 whole entry, looked up): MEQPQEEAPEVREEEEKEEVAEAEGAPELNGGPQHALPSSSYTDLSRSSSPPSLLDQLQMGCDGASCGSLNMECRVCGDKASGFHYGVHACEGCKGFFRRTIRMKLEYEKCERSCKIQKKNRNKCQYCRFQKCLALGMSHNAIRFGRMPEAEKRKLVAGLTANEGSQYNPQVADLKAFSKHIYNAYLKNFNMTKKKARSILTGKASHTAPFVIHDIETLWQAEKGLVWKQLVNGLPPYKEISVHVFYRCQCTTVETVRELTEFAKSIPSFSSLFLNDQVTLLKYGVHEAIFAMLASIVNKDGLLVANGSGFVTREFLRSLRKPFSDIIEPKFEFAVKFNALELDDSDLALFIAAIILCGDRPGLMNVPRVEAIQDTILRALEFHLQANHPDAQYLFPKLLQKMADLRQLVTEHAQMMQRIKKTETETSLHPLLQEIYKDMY
# Outline: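 Fluorescence from CCF4-loaded GeneBLAzer PPAR-delta-UAS-bla HEK293T cells (2 hrs RT loading) quantified reporter inhibition after an 18 hr, 37 C compound exposure across a titration.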
# [11] = biological target: Cytochrome P450 3A4 (Homo sapiens) (UniProt P08684); test: qHTS Assay for Inhibitors and Substrates of Cytochrome P450 3A4 (AID 884; active means well fitted curve in the direction sought with a large enough effect; an effect the other way counts as inactive or inconclusive; further: potency means the concentration at half of the fitted maximal effect; nearly all actives have a fitted effect of over 50% in size)
# Cytochrome P450 3A4 (Homo sapiens), sequence (P08684 whole entry, looked up): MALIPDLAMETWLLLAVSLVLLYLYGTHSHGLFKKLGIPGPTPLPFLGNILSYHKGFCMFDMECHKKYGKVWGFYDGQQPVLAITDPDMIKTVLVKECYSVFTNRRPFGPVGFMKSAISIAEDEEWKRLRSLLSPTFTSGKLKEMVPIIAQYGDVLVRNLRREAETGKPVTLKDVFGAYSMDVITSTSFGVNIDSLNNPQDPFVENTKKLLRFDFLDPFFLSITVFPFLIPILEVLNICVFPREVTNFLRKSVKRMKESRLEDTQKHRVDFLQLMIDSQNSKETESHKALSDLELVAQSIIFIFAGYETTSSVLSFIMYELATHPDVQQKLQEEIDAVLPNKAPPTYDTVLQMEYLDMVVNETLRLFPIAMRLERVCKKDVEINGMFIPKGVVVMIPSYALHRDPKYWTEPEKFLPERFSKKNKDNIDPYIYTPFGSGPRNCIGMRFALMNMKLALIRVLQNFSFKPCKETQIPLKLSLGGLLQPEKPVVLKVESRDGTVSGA
# Outline: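 Luminescent readout of luciferin produced by CYP3A4 (20 nM) dealkylation of Luciferin-PPXE, 25 uM (its KM). NADPH-driven reaction ran 60 min at RT after 10 min compound preincubation; data scaled to 57 uM ketoconazole as 100% inhibition.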
# [12] = biological target: Cytochrome P450 3A4 (Homo sapiens) (UniProt P08684); test: qHTS Assay for Activators of Cytochrome P450 3A4 (AID 885; active means well fitted curve in the direction sought with a large enough effect; an effect the other way counts as inactive or inconclusive; further: nearly all actives have a fitted effect of over 65% in size)
# Outline: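 Activators are scored by enhanced luminescence from CYP3A4 conversion of luciferin-PPXE (25uM, equal to KM) to luciferin, after 60 min at RT with an NADPH-regenerating system.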
# [13] = biological target: DNA dC->dU-editing enzyme APOBEC-3G (Homo sapiens) (UniProt Q9HC16); test: qHTS for inhibitors of Vif-A3G interactions: Validation (AID 588379; active means well fitted curve in the direction sought with a large enough effect; an effect the other way counts as inactive or inconclusive)
# DNA dC->dU-editing enzyme APOBEC-3G (Homo sapiens), sequence (Q9HC16 whole entry, looked up): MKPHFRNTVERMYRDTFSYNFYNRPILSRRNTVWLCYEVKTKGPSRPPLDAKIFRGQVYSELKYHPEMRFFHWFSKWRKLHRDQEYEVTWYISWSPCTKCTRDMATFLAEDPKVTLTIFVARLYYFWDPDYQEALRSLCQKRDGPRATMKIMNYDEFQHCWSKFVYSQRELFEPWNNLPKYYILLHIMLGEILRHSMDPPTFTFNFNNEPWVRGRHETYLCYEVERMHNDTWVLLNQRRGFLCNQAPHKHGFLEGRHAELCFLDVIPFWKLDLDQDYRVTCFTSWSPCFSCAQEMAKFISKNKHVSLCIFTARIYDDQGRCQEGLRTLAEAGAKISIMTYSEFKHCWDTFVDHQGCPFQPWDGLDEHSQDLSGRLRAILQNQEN
# Outline: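 Yellow fluorescence (Ex 488, Em 500-530) of Vif-coexpressing HeLa A3G-eYFP cells, scanned by Acumen cytometer, reports blocked A3G degradation. Cells plated at 700/well overnight at 37 deg C before compound addition, then a further overnight compound incubation at 37 deg C.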
smiles,measurement,setting,value
CC(Cl)(Cl)C(=O)OCCOc1cc(Cl)c(Cl)cc1Cl,activation,[1],2.7%
same,outcome,[2],inactive
same,Potency,[3],inactive
same,Potency,[4],inactive
same,Potency,[5],inactive
same,Potency,[6],inactive
same,activation,[7],-0.345%
CS/C(=N\O)C(=O)N(C)C,activation,[1],11.7%
same,outcome,[2],inactive
same,Potency,[3],inactive
same,Potency,[4],inactive
same,Potency,[5],inactive
same,Potency,[6],inactive
same,Potency,[8],inactive
O=C1CCCC/C=C/CCCCCCCCCO1,activation,[1],0.71%
same,outcome,[2],inactive
same,Potency,[3],inactive
same,activation,[9],-15.4%
same,Potency,[4],inactive
same,Potency,[10],inactive
same,Potency,[5],inactive
same,Potency,[6],inactive
same,Potency,[8],inactive
same,activation,[7],0.177%
COc1ccccc1CC(Cc1nc2ccccc2[nH]1)c1nc2ccccc2[nH]1 (stereo unspecified),Potency,[11],1.58 µM (active)
same,Potency,[12],inactive
same,Potency,[13],inactive
CC(=O)c1c(O)c(C)c(O)c2c1OC1=CC(=O)C(C(C)=O)C(=O)[C@@]12C (stereo partly specified),Potency,[12],inactive
same,Potency,[13],inactive
COc1ccc(-c2oc3ccccc3c(=O)c2O)cc1,Potency,[12],inactive
same,Potency,[13],inactive
Clc1ccc2nc(-c3ccccc3)[nH]c2c1,Potency,[11],12.6 µM (active)
same,Potency,[12],inactive
same,Potency,[13],inactive
CC(=O)OCC1OC(Oc2cc(OC(C)=O)c3c(=O)cc(-c4ccc(OC(C)=O)c(OC(C)=O)c4)oc3c2)C(OC(C)=O)C(OC(C)=O)C1OC(C)=O (stereo unspecified),Potency,[11],3.98 µM (active)
same,Potency,[12],inactive
same,Potency,[13],inactive
CCCCCCCCCCCCCCC(=O)OC,outcome,[2],inactive
same,Potency,[3],inactive
same,Potency,[4],inactive
same,Potency,[10],inactive
same,Potency,[5],inactive
same,Potency,[6],inactive
same,Potency,[8],inactive
O=C(O)CCCCCCCCCCC(=O)O,Potency,[3],inactive
same,activation,[9],-1.99%
same,Potency,[4],inactive
same,Potency,[10],inactive
same,Potency,[6],inactive
CCCCCCCCCc1ccccc1,outcome,[2],inactive
same,Potency,[3],inactive
same,activation,[9],-4.94%
same,Potency,[4],inactive
same,Potency,[10],inactive
same,Potency,[5],inactive
same,Potency,[6],inactive
same,activation,[7],-0.95%
CCCCCCCCCCCCCc1ccccc1,Potency,[3],inactive
same,activation,[9],-7.21%
same,Potency,[4],inactive
same,Potency,[10],inactive
same,Potency,[5],inactive
same,Potency,[8],inactive
O=C(c1ccc(Cl)cc1)c1ccc(Cl)cc1,activation,[1],19.9%
same,outcome,[2],inactive
same,Potency,[5],inactive
same,Potency,[6],inactive
same,activation,[7],1.92%
CCCCCC1CCC(=O)O1 (stereo unspecified),Potency,[3],inactive
same,activation,[9],-5.15%
same,Potency,[4],inactive
same,Potency,[10],inactive
same,Potency,[6],inactive
CCCCOC(=O)c1ccccc1,outcome,[2],inactive
same,activation,[9],-8.22%
same,Potency,[10],inactive
same,Potency,[5],inactive
same,Potency,[6],inactive
same,Potency,[8],inactive
same,activation,[7],-4.18%
Nc1cc(Cl)nc(C(=O)O)c1Cl,outcome,[2],inactive
same,Potency,[3],inactive
same,activation,[9],-6.13%
same,Potency,[4],inactive
same,Potency,[10],inactive
same,Potency,[5],inactive
same,activation,[7],1.21%
CC(C)c1ccc2cc(C(C)C)ccc2c1,outcome,[2],inactive
same,activation,[9],-1.13%
same,Potency,[5],inactive
C=C[Si](OCCOC)(OCCOC)OCCOC,Potency,[3],inactive
same,activation,[9],-9.96%
same,Potency,[4],inactive
same,Potency,[10],inactive
same,Potency,[6],inactive
same,activation,[7],-3.03%
CCCC/C=C\CCCCCCCCO,activation,[1],1.62%
same,outcome,[2],inactive
same,Potency,[3],inactive
same,Potency,[10],inactive
same,Potency,[5],inactive
same,Potency,[6],inactive
same,Potency,[8],inactive
same,activation,[7],0.706%
C/C=C/C=C/CCCCCCCO,Potency,[3],inactive
same,activation,[9],-6.08%
same,Potency,[4],inactive
same,Potency,[10],inactive
same,Potency,[5],inactive
same,Potency,[8],inactive
same,activation,[7],7.24%
CC(C)(C)c1cccc(C(C)(C)C)c1O,Potency,[3],inactive
same,activation,[9],-7.64%
same,Potency,[4],inactive
same,Potency,[10],inactive
same,Potency,[5],inactive
same,Potency,[8],inactive
same,activation,[7],-0.526%
CC(C)Cc1c(C(=O)O)c(C(F)F)nc(C(F)(F)F)c1C1=NCCS1,outcome,[2],inactive
same,Potency,[3],inactive
same,Potency,[10],inactive
same,Potency,[5],inactive
same,Potency,[6],inactive
same,Potency,[8],inactive
same,activation,[7],-1.35%
CC(C)C(=O)OCC(C)(C)C(O)C(C)C (stereo unspecified),Potency,[3],inactive
same,activation,[9],-3.75%
same,Potency,[4],inactive
same,Potency,[10],inactive
same,Potency,[5],inactive
same,Potency,[6],inactive
same,Potency,[8],inactive
same,activation,[7],-2.18%
Cn1c(=O)[nH]c(=O)n(C2CCCCC2)c1=O,outcome,[2],inactive
same,Potency,[3],inactive
same,activation,[9],12.5%
same,Potency,[4],inactive
same,Potency,[6],inactive
same,activation,[7],-1.53%
CCCCOCCOCCOC(=O)CCCCC(=O)OCCOCCOCCCC,Potency,[3],inactive
same,activation,[9],-7.36%
same,Potency,[4],inactive
same,Potency,[10],inactive
same,Potency,[5],inactive
NN(c1ccccc1)c1ccccc1,activation,[1],8.8%
same,outcome,[2],inactive
same,Potency,[3],inactive
same,Potency,[10],inactive
same,Potency,[5],inactive
same,activation,[7],-3.49%
Cl[Si](Cl)(c1ccccc1)c1ccccc1,Potency,[3],inactive
same,activation,[9],0.877%
same,Potency,[4],inactive
same,Potency,[10],inactive
same,Potency,[5],inactive
same,activation,[7],-1.29%
